# Measurements: PubChem BioAssay AID1541 (National Center for Advancing Translational Sciences (NCATS), 2009)
# Results filed as inconclusive are left out. Values without a mark were called inactive. Activity calls are given as the source filed them. Calls come from the whole dose curve; as a rule, active = well fitted activation curve with a large enough effect; inconclusive = small, poorly fitted or top-dose-only effect, or effect the other way; inactive = no such curve, though single readings can be large or run the other way.
# Target: Pyruvate kinase PKLR (Homo sapiens) (UniProt P30613)
# Sequence (P30613 whole entry, looked up): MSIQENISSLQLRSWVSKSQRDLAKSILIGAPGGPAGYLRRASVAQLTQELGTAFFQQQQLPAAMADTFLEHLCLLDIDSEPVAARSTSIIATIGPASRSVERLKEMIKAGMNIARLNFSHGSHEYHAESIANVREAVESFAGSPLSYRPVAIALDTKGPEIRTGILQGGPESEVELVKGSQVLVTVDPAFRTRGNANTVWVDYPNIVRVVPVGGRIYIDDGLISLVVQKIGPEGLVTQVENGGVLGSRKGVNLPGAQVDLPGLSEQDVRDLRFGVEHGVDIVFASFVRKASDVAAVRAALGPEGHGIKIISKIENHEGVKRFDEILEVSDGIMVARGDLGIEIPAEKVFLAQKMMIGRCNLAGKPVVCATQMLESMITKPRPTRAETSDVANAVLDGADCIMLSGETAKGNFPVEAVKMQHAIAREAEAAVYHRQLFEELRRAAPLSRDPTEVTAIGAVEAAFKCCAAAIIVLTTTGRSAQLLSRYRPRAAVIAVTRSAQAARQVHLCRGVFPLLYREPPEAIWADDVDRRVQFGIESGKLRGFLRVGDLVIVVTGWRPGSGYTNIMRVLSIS
# Assay: Secondary assay for Activators of Human Liver Pyruvate Kinase
# Settings: purified hPK-L, LDH-coupled NADH fluorescence kinetic; series mostly up to 57.5 µM; activation: at the top concentration
# Description: Confirmatory assay NIH Chemical Genomics Center [NCGC] Matthew G. Vander Heiden, M.D., Ph.D. [Harvard Medical School, 77 Avenue Louis Pasteur, Boston, MA 02115] NCGC Assay Overview: Human pyruvate kinase liver (hPK-L)enzyme was supplied as a highly purified (>95% pure) preparation from Harvard Medical School and a secondary assay was used to evaluate compounds. This assay couples the formation of pyruvate from hPK-R using lactate dehydrogenase (LDH) and NADH. The depletion of NADH is followed in a fluorescent-based kinetic assay that follows the formation of pyruvate to lactate, as catalyzed LDH. Pyruvate kinase substrates, PEP and ADP, were present in the assay at 0.1 mM and 4 mM respectively. In this kinetic assay initial rates were determined by following the fluorescence of NADH depletion.
# NCGC Assay Protocol Summary: Three uL of substrate mix (final concentration, 50 mM Tris-Cl pH 8.0, 200 mM KCl, 15 mM MgCl2, 0.1 mM PEP, 4.0 mM ADP, and 0.2 mM NADH) was dispensed into black-solid 1536 well plates. 23 nL of compounds were delivered by a pin tool and 1 uL of enzyme mix (final concentrations, 10 nM hPK-L and 1 uM of LDH) was added. Plates were immediately placed in ViewLux (Perkin Elmer) and NADH fluorescence was determined at 30 second exposure intervals for between 3 and 6 minutes. Data were normalized to the uninhibited and EC100 activation using known activators such as fructose-bis-phosphate.
Compound,activation [%],Potency
C[C@H]1CN(S(=O)(=O)c2ccc3c(c2)OCCO3)CCN1S(=O)(=O)c1c(F)cccc1F,-21.2,–
Cc1cc2c(s1)c1cnn(Cc3ccc(F)cc3F)c(=O)c1n2C,5.17,–
COc1cc2c(s1)c1cnn(Cc3ccccc3F)c(=O)c1n2C,–,2.51 µM (active)
Cc1cc2c(s1)c1cnn(Cc3ccccc3F)c(=O)c1n2C,–,3.52 µM (active)
Cc1cc2c(s1)c1cnn(Cc3ccccc3)c(=O)c1n2C,1.72,–
Cc1cc2c(s1)c1cnn(Cc3c(F)cccc3Cl)c(=O)c1n2C,12.8,–
Cn1c2cc(B(O)O)sc2c2cnn(Cc3c(F)cccc3Cl)c(=O)c21,4.69,–
COc1cccc(Cn2ncc3c4sc(Br)cc4n(C)c3c2=O)c1,-23.6,–
COc1ccc(Cn2ncc3c4sc(C)cc4n(C)c3c2=O)cc1F,-10.5,–
Cn1c2ccsc2c2cnn(Cc3ccc(F)cc3)c(=O)c21,–,17.8 µM (active)
Cn1c2cc(Br)sc2c2cnn(Cc3ccc(F)cc3F)c(=O)c21,–,2.51 µM (active)
Cn1c2cc(Br)sc2c2cnn(Cc3c(F)cccc3F)c(=O)c21,31.7,–
Cn1ccc2cc(S(=O)(=O)N3CCN(S(=O)(=O)c4c(F)cccc4F)CC3)ccc21,5.33,–
O=S(=O)(c1ccc2c(c1)OCCO2)N1CCN(S(=O)(=O)c2cccc[n+]2[O-])CC1,-9.32,–
O=S(=O)(c1ccc2ccccc2c1)N1CCN(S(=O)(=O)c2c(F)cccc2F)CC1,4.89,–
COc1ccc(S(=O)(=O)N2CCN(S(=O)(=O)c3ccc4c(c3)OCCO4)CC2)cc1,11.4,–
Cn1c2cc(Br)sc2c2cnn(Cc3c(F)cccc3Cl)c(=O)c21,–,7.94 µM (active)

Compound,activation [%],Potency
O=S(=O)(NCCCCNS(=O)(=O)c1c(F)cccc1F)c1ccc2c(c1)OCCO2,9.7,–
O=S(=O)(c1ccc2c(c1)OCCCO2)N1CCN(S(=O)(=O)c2c(F)cccc2F)CC1,2.62,–
O=S(=O)(c1ccc2c(c1)OCCO2)N1CCN(S(=O)(=O)c2ccccn2)CC1,10.7,–
Cc1cc2c(s1)c1cnn(Cc3cccc(Cl)c3)c(=O)c1n2C,13.2,–
O=S(=O)(NC1CCC(NS(=O)(=O)c2c(F)cccc2F)CC1)c1ccc2c(c1)OCCO2 (stereo not drawn),-4.61,–
CC(=O)c1cc2c(s1)c1cnn(Cc3ccccc3F)c(=O)c1n2C,–,0.794 µM (active)
O=C1CN(S(=O)(=O)c2ccc3c(c2)OCCO3)CCN1S(=O)(=O)c1c(F)cccc1F,1.7,–
O=C(c1c(F)cccc1F)N1CCN(S(=O)(=O)c2ccc3c(c2)OCCO3)CC1,-3.15,–
Cc1cc2c(s1)c1c(C)nn(Cc3ccccc3F)c(=O)c1n2C,27.8,–
O=S(=O)(c1c(F)cccc1F)C1CCN(S(=O)(=O)c2ccc3c(c2)OCCO3)CC1,-4.49,–
Cn1c2cc(CO)sc2c2cnn(Cc3ccccc3F)c(=O)c21,–,2.24 µM (active)
Cc1nc2ccc(S(=O)(=O)N3CCN(S(=O)(=O)c4c(F)cccc4F)CC3)cc2s1,9.53,–
O=S(=O)(NC1CCN(S(=O)(=O)c2c(F)cccc2F)C1)c1ccc2c(c1)OCCO2 (stereo not drawn),6.08,–
Cn1c2cc(B(O)O)sc2c2cnn(Cc3ccccc3F)c(=O)c21,-4.09,–
O=S(=O)(NCC1CN(S(=O)(=O)c2ccc3c(c2)OCCO3)C1)c1c(F)cccc1F,-10.5,–
COc1cccc(Cn2ncc3c4sc(B(O)O)cc4n(C)c3c2=O)c1,35.1,–
